Only a selection was taken, and hits are over-represented in it overall.
RE007 growth inh: less growth of the S. pombe RE007 Vpr strain. S. pombe RE007 Vpr strain, BacTiter-Glo ATP luminescence, 24 h. Potency, µM (top dose mostly 92.2 µM), usual class: inhibitors. 0.21% of 360,000 active. AID 651644; active means well fitted falling curve with a large enough effect; inconclusive means small, poorly fitted or top-dose-only effect; inactive means no such curve, though single readings can be large or run the other way; further: nearly all actives have a fitted effect of over 50% in size
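Fission yeast RE007 carrying one integrated HIV-1 vpr copy, seeded at OD 0.01 in PMG+AL medium with 23 nL pinned compound. Grown 24 h at 30 degrees; viability read by BacTiter-Glo luminescence after 5 min.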
Cycloheximide cs: counter-screen for Shiga toxin inhibitors: cycloheximide protein synthesis inhibition; AID 2314; cell reporter, cycloheximide protein synthesis inhibition counterscreen; max response, %; 12% of 300,000 active; in the data active means max response mostly above about 13%, no sharp cut-off; inactive means mostly below about 14%; further: read at 38.3 µM for the half of the compounds with a filed dose
FBPA Giardia inh: inhibitors of Giardia lamblia fructose-1,6-bisphosphate aldolase | 0.71% of 290,000 active | A8B2U2 | purified Giardia FBPA | Potency, µM (top dose mostly 59.6 µM), actives largely listed as inhibitors; further: nearly all actives have a fitted effect of over 55% in size
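Giardia FBPA (40 nM reagent) was preincubated 10 min at RT with compound (up to 57.5 uM final), then substrate plus GAPDH/TPI/NAD/arsenate coupling system with diaphorase/resazurin was added; resorufin fluorescence (525/598 nm) was read after 20 min.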
Shiga toxin inh: Shiga toxin inhibition; Vero cells, Shiga toxin protein synthesis inhibition reporter; 9.2% of 290,000 active; inhibition, % at 38.7 µM; AID 2315; in the data active means inhibition mostly above about 28%, no sharp cut-off; inactive means mostly below about 43%
TbPYK inhibitor: inhibitors of Trypanosoma brucei pyruvate kinase; 0.12% of 410,000 active; TbPYK enzyme, Kinase-Glo Plus ATP luminescence, 45 min; Q57TT1; AID 624173; Potency, µM (top dose mostly 76.8 µM), most hits filed as inhibitors; further: nearly all actives have a fitted effect of over 50% in size
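Screened from lowest to highest concentration, compounds were pinned into TbPYK/substrate mixtures, and ADP (130 uM final) was added. Plates sat at room temperature for 45 min prior to Kinase-Glo Plus detection by luminescence.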
LmPK inhibitor: LmPK (Leishmania mexicana) enzyme inhibition | Q27686 | purified LmPK, Kinase-Glo ATP luminescence, 1 h | Potency, µM (doses to about 57.5 µM), hits mostly inhibitors | 0.37% of 290,000 active
Target sequence (Q27686 whole entry, looked up): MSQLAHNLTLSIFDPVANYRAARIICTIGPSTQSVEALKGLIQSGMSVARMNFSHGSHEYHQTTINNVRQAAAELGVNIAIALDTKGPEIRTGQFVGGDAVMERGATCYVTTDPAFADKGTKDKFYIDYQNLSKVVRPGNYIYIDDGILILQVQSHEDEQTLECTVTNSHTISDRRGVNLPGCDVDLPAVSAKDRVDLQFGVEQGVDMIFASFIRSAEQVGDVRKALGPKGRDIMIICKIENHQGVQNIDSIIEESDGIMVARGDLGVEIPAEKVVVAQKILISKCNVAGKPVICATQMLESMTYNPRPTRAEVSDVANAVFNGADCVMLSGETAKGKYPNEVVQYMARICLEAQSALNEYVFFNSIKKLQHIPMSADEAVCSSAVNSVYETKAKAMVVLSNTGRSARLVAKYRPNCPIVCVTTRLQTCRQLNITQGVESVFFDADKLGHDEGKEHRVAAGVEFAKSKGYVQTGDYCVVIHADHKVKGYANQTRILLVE
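ATP generated from ADP (0.1 mM) and PEP (0.5 mM) by 0.1 nM LmPK over 1 h at room temperature (pH 7.2 imidazole buffer) was detected by coupled luciferase luminescence. Values were normalized to uninhibited and no-enzyme wells.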
Hits are given with their value; i = inactive; ? = inconclusive; nt = no result given; + = active, no number; ! = a repeat was not active. Unless noted, the call rests on the fitted dose curve; in most records, active means well fitted curve in the direction sought with a large enough effect; inconclusive means small, poorly fitted or top-dose-only effect, or another doubt; inactive means no such curve, though single readings can be large; an effect the other way counts as inactive or inconclusive.

SMILES	RE007 growth inh	Cycloheximide cs	FBPA Giardia inh	Shiga toxin inh	TbPYK inhibitor	LmPK inhibitor
O=C(N/N=C\c1ccc(Cl)s1)c1ccc(Cn2cccn2)o1	i	i	i	i	i	i
S=c1[nH]nc(Cc2ccccc2)n1-c1ccccc1	i	i	i	i	?	?
CC(=O)c1ccc(NC(=S)N2CCCC(CO)C2)cc1 (configuration not stated)	i	38	i	51	i	i
COc1ccccc1C(=O)Nc1cccc(C(=O)OCc2cc(=O)n3nc(C)sc3n2)c1	nt	nt	nt	nt	i	nt
CCc1nnc(NC(=O)C2Cc3ccccc3CN2S(=O)(=O)CC)s1 (configuration not stated)	i	i	i	i	i	i
Nc1ccc(N2CCCCC2)c2nonc12	i	i	1.99µM	i	?	i
CCCCc1ccc(C(=O)N/C(=C\c2ccc(C)cc2)C(=O)NC2CCCCC2)cc1	nt	nt	nt	nt	i	nt
Cc1cccc(Nc2nc(N)nc(CCl)n2)c1C	i	53	i	59	i	i
C=CCn1c(-c2cccs2)nc2nc3ccccc3nc21	i	30	i	45	i	i
COc1ccccc1C(=O)NC(=O)Nc1cccc(Cl)c1	i	49	i	130	i	i
COc1ccc2nc(NCc3cccnc3)sc2c1	i	21.9	i	49.3	i	i
COc1ccc(N/N=C(/N=Nc2nc(C)cc(=O)[nH]2)c2ccccc2)cc1	?	61.8	i	90.8	i	i
O=C(N/N=C/c1ccc(OCc2ccc(F)cc2)cc1)c1ccccc1	i	i	i	i	i	i
O=C(Nc1ccc(-c2nc3cccnc3s2)cc1)c1ccc(Cl)nc1	i	34	i	68	i	i
COc1ccc(C(=O)Nc2ccccc2C(=O)Nc2cc(C)ccn2)cc1	i	40.7	i	nt	i	i
Cc1nc(SCC(=O)Nc2ccc(OCc3ccccc3)cc2)n[nH]1	i	24.3	i	58.0	i	i
COc1ccccc1NC(=S)NNC(=O)c1cc(C)nn1C	i	i	i	i	i	i
CCOC(=O)c1[nH]c(C)c(CCC(=O)NC(C)c2ccccc2)c1C (configuration not stated)	nt	nt	nt	nt	i	nt
COc1ccc(OC)c(C2NC(=O)NC(C)=C2C(=O)Nc2ccc(F)cc2)c1 (configuration not stated)	nt	nt	nt	nt	i	nt
COc1ccc2nc(Nc3sc4c(c3C(N)=O)CCCC4)sc2c1	?	41.7	i	58.7	2.82µM	i
O=C(O)CSc1nnc(CSc2nc3ccccc3s2)n1-c1ccccc1	i	i	i	i	i	i
CCOc1ccc(NC(=O)c2csc3c2CCCC3)cc1	i	36	i	i	i	i
O=S(=O)(N/N=C/c1cn(Cc2ccccc2)c2ccccc12)c1ccccc1	i	i	i	50.8	i	i
Cc1ccc(-n2c(-c3ccccc3)n[nH]c2=S)cc1	i	i	i	i	?	?
CCOc1ccccc1-n1cc2c(c1-c1ccc(OC)cc1)c(=O)n(C)c(=O)n2C	nt	nt	nt	nt	i	nt
SMILES	RE007 growth inh	Cycloheximide cs	FBPA Giardia inh	Shiga toxin inh	TbPYK inhibitor	LmPK inhibitor
O=C(c1ccccc1Br)N1CCCC(c2nc(-c3cccs3)no2)C1 (configuration not stated)	i	36	i	114	i	i
Cc1noc(C)c1S(=O)(=O)Nc1ccc(C(=O)Nc2ccc(C(C)C)cc2)cc1	nt	nt	nt	nt	i	nt
CC(=O)Nc1ccc(NCc2ccc(C)s2)cc1	i	21	i	50	i	i
Cc1cc(SCC(=O)NCc2ccc(Cl)cc2)nc(=O)[nH]1	nt	nt	nt	nt	i	nt
COCc1nc(-c2ccc(-c3ccc(C)cc3)nc2OC)no1	?	33	i	116	i	i
Fc1ccc(CNc2ccc(CNc3ncn[nH]3)cc2)cc1	i	22.5	i	i	i	i
O=C(NCCc1c[nH]c2ccccc12)c1cnc2n(c1=O)CCS2	i	30	i	59	i	i
COc1ccc(Cn2c(CNC(=O)Cc3ccc(OC)c(OC)c3)nc3cccnc32)cc1	nt	nt	nt	nt	i	nt
COc1ccc(Nc2cc(C)c3c(O)cccc3n2)cc1	i	32.1	?	i	i	i
C/C(=N\Nc1ncc(Cl)cc1Cl)c1ccccn1	22.4µM	42.8	i	118.8	i	?
O=C(Nc1nc(-c2ccc(F)cc2)cs1)c1cccc(N2C(=O)CCC2=O)c1	i	16	i	i	i	i
COc1cc(NC(=O)c2nn(-c3ccc(F)cc3)c(=O)n(C)c2=O)cc(OC)c1OC	nt	nt	nt	nt	i	nt
C/C(=N\N1CCN(c2ccccc2)CC1)c1ccco1	i	28	i	+	i	i
Cc1ccc(OCCNS(=O)(=O)c2cccs2)cc1	i	44.1	i	i	i	i
O=C(CSc1nccn1-c1ccccc1)NO	i	i	i	i	i	i
O=C(NCCc1ccccc1)c1ccccc1NS(=O)(=O)N1CCCC1	i	33.3	i	42.6	i	i
S=C(NNC(=S)Nc1ccc(Cl)cc1)NNc1ccccc1	i	nt	nt	nt	?	nt
CCCCn1cnc2cc(NC(=O)c3cc(OC)c(OC)c(OC)c3)ccc21	nt	nt	nt	nt	i	nt
CCOC(=O)c1nn(-c2sc(C(=O)OC)c(C)c2C(=O)OC)cc1O	i	i	i	i	i	i
CCc1nnc(NS(=O)(=O)c2ccc(N/C=C/C(=O)c3ccc(OC)cc3)cc2)s1	i	51	i	86	i	i
COC(=O)Nc1c(-c2ccccc2)nc2ccccn12	i	i	i	i	i	i
Cc1[nH]n(-c2cccc(Cl)c2)c(=O)c1C=NC12CN3CN(CN(C3)C1)C2	i	i	i	i	i	i
CCOC(=O)c1c(NC(=O)Cn2c(=O)oc3ccccc32)oc(C)c1C(C)=O	i	i	i	i	i	i
COc1ccc(Cl)cc1NC(=O)C1CCN(c2ncnc3c2nc2n3CCCCC2)CC1	nt	nt	nt	nt	i	nt
c1ccc(Nc2nc3ccccc3n3cnnc23)cc1	i	i	i	i	i	i
SMILES	RE007 growth inh	Cycloheximide cs	FBPA Giardia inh	Shiga toxin inh	TbPYK inhibitor	LmPK inhibitor
CCCCC1CCC(C(=O)N2CC(=O)Nc3ccc(F)cc3C2c2ccc(F)cc2)CC1 (configuration not stated)	nt	nt	nt	nt	i	nt
CC(C)C1C(=O)N(S(C)(=O)=O)[C@H]2CCN(C(=O)/C=C/CN3CCCCC3)[C@@H]12 (some centres not stated)	nt	i	i	i	nt	nt
N#C/C(=C\c1cccc(O)c1)C(=O)O	nt	nt	i	nt	nt	nt
COC(=O)c1ccc(Cl)cc1NC(=O)Nc1nnc(N(C)Cc2ccccc2)s1	nt	nt	nt	nt	i	nt
CCOc1cccc(/C(O)=C2/C(=O)C(=O)N(CCOC)C2c2ccco2)c1 (configuration not stated)	i	20.3	i	45.4	i	i
CC(=O)c1cnc2nc(SCc3ccccc3)nn2c1C	i	35	i	47	i	i
COc1ccc(NC(=O)Cn2c(SCc3ccc(F)cc3)nc3cccnc32)c(OC)c1	nt	nt	nt	nt	i	nt

Bioassay records as filed in PubChem BioAssay.
